This is a sample that favours compounds with a hit; in the whole collection about 3.5% have one here.
TEAD-YAP block – TEAD-YAP interaction inhibition, primary screen, TEAD-YAP interaction inhibitor project, luminescence, HEK-TIYL cells | TEAD-Gal4/YAP UAS-luciferase luminescence | inhibition, % at 9.12 µM | 640,000 tested, 1.4% active | AID 1259422, 2018; in the data active = inhibition above about 32%
GPR151 activ – activators of human GPR151, primary screen, cell-based, PathHunter beta-arrestin, luminescence; activation, % at 11.2 µM; PathHunter beta-arrestin GPR151 cells; G-protein coupled receptor 151 (Homo sapiens), Q8TDV0; 650,000 tested, 1% active; in the data active = activation above about 4.9%
FBW7 activator – FBW7 E3 ligase activators, primary screen, biochemical, AlphaScreen, human; F-box/WD repeat-containing protein 7 (Homo sapiens), Q969H0; AlphaScreen FBW7–phospho-cyclin E peptide binding, activator screen; normalized activity (activation), % at 26.1 µM; 650,000 tested, 0.13% active; in the data active = normalized activity above about 1.9%;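 also: purified mutant Fbw7 with reduced substrate affinity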
Target sequence (Q969H0 whole entry, looked up): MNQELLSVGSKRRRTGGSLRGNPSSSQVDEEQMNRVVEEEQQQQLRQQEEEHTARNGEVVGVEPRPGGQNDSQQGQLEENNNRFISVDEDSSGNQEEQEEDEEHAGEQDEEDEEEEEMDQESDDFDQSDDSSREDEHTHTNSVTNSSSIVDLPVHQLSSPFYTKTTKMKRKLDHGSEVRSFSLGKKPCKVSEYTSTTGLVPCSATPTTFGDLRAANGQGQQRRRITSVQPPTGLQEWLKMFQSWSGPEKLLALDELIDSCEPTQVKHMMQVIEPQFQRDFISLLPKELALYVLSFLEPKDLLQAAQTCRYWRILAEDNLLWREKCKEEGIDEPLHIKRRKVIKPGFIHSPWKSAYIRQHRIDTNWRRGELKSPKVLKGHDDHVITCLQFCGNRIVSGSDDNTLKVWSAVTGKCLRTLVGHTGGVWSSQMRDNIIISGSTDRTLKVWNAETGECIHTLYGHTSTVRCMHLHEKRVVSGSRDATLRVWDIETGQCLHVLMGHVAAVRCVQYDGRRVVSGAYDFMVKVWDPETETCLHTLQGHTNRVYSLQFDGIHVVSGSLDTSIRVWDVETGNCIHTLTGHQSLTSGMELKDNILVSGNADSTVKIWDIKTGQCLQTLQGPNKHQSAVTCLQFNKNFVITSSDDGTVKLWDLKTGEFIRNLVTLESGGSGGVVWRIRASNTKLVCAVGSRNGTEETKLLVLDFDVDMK
MITF primary – MITF inhibitors, primary screen, biochemical, AlphaScreen, human; Microphthalmia-associated transcription factor (Homo sapiens), O75030; AlphaScreen MITF homodimerization, bead proximity signal; inhibition, % at 2.6 µM; 650,000 tested, 0.91% active; in the data active = inhibition above about 50%
GPR151 conf act – GPR151 activators, triplicate retest, confirmation, cell-based, PathHunter beta-arrestin, luminescence; shares compounds with GPR151 activ; GPR151 PathHunter beta-arrestin cells, 90 min; % of EA-reagent control over plate median; activation, % at 11.2 µM; 6,700 tested, under 10 active; AID 1508609, 2020;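 active = mean percent activation across replicates above the confirmation screen cutoff of 4.91%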
GPR119 counter – GPR119 activators in beta-arrestin cells, counter-screen for GPR151 activator project, cell-based, PathHunter beta-arrestin, luminescence, triplicate. activation, % at 11.2 µM. shares compounds with GPR151 activ. 6,700 tested, 0.3% active. AID 1508611, 2020. 90 min; 0 = compound-well median, 100 = enzyme-acceptor control;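 active = mean percent activation in the counterscreen above 29.09%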;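 also: counterscreen on off-target GPR119 to flag nonselective hits from the GPR151 activator screen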
Large screens that a line does not name were inactive (follow-up assays come after a bar, where shown); ! = not active in a repeat.

Cc1cnc(-c2ccc(C(=O)NC3CC3)cc2)nc1NCc1cccnc1	none
Nc1nc(Nc2ccc(-n3ccnc3)cc2)nc2c1ncn2-c1ccsc1	none
COc1ccc(C(=O)Oc2ccc(C=C3C(=O)NC(=S)NC3=O)cc2)cc1	none
N#Cc1cccc(CSc2nc3ccncc3[nH]2)c1	none
CCN(CC)C(=O)C1CCCN(c2nc(NCCN(C(C)C)C(C)C)c3ncn(C(C)C)c3n2)C1 (stereo not given)	none
O=C(Cc1ccsc1)NCC1Cc2c(F)ccc(-c3ccncc3)c2O1 (stereo not given)	GPR151 activ 16.8 | GPR151 conf act inactive | GPR119 counter inactive
O=C(CCN1CCN(C2c3ccccc3-c3ccccc32)CC1)Nc1ccc(F)cc1	GPR151 activ 6.8 | GPR151 conf act inactive | GPR119 counter inactive
C=CCOc1ccc(/C=C2\C(=O)NN(c3ccccc3)C2=O)cc1OC	GPR151 activ 5.3 | GPR151 conf act inactive | GPR119 counter inactive
COc1ccc(-c2cc(=O)c3c(O)cc(O)cc3o2)cc1O	none
N#C/C(=C\c1ccc2c(c1)OCO2)C(=O)Nc1ccc(Cl)c([N+](=O)[O-])c1	GPR151 activ 6.0 | GPR151 conf act inactive | GPR119 counter inactive
O=C1N[C@@H](Cc2ccc(O)cc2)C(=O)N2CCN(C(=O)c3cc(F)ccc3F)C[C@H]12	GPR151 activ 5.7 | GPR151 conf act inactive | GPR119 counter inactive
c1ccc(CN2CCC(Nc3nc(-c4cccs4)nc4c3ncn4-c3ccccc3)CC2)cc1	none
COc1cc(Nc2nc(N3CCCC3CO)nc3c2ncn3-c2ccsc2)cc(OC)c1OC (stereo not given)	none
Cc1ccc(CN2C(=O)CSc3ccc(NC(=O)Nc4nc(C)cc(C)n4)cc32)cc1	GPR151 activ 7.4 | GPR151 conf act inactive | GPR119 counter inactive
CCOC(=O)C(C)Sc1nc(-c2cccs2)cc(-c2ccc(F)cc2)c1C#N (stereo not given)	none
Cc1ccc(-c2nc3ccccc3c(=O)[nH]2)cc1	none
C/C(N)=C(/C#N)C(=O)COC(=O)c1ccc(COc2ccc3c(C)cc(=O)oc3c2)cc1	GPR151 activ 5.3 | GPR151 conf act inactive | GPR119 counter inactive
O=[N+]([O-])c1ccccc1S(=O)(=O)N1CCCC1	none
COCCC(=O)Nc1ccc2c(c1)CN(S(=O)(=O)N1CCCC1)CC2	GPR151 activ 7.5 | GPR151 conf act inactive | GPR119 counter inactive
Cc1ccc(C2=CC(c3ccccc3)n3nnnc3N2)cc1 (stereo not given)	GPR151 activ 7.3 | GPR151 conf act inactive | GPR119 counter inactive
CCSc1ccccc1C(=O)Nc1ccc(S(=O)(=O)N2CCOCC2)cc1	GPR151 activ 6.5 | GPR151 conf act inactive | GPR119 counter inactive
COc1ccc(-c2c3c(=O)n(C)c(=O)n(C)c3cn2-c2cc(C)ccc2O)cc1	GPR151 activ 5.4 | GPR151 conf act inactive | GPR119 counter inactive
COc1cc(/C=N/n2c(-c3ccncc3)n[nH]c2=S)cc(Br)c1O	GPR151 activ 5.0 | GPR151 conf act inactive | GPR119 counter inactive
O=C(Nc1ccc(N2CCOCC2)cc1)C1CC(=O)N(Cc2ccccc2)C1 (stereo not given)	GPR151 activ 7.6 | GPR151 conf act inactive | GPR119 counter inactive
O=C1OC(c2ccco2)=N/C1=C/c1cccc2ccccc12	none
N#Cc1ccc(OCC(=O)OCC(=O)Nc2ncc(Cl)cc2Cl)cc1	GPR151 activ 5.6 | GPR151 conf act inactive | GPR119 counter inactive
Nc1nc2cc3sc(N)nc3cc2s1	none
CC(=O)c1cccc(NC(=O)CN(C2CCCCC2)S(=O)(=O)c2ccc(C)cc2)c1	none
CCn1c(N)c(C(=O)NCC2CCCO2)sc1=S (stereo not given)	GPR151 activ 5.6 | GPR151 conf act inactive | GPR119 counter inactive
COc1cccc(NC(=O)N2CCCC2C(=O)Nc2ccccc2C)c1 (stereo not given)	none
O=c1c(-c2ccc(Br)cc2)coc2cc(O)cc(O)c12	none
Cc1cc(C)c(NS(=O)(=O)c2ccc(NC(=O)c3ccco3)cc2)c(C)c1	none
COC(=O)c1ccccc1NC(=O)CN(c1cc(OC)ccc1OC)S(C)(=O)=O	GPR151 activ 5.6 | GPR151 conf act inactive | GPR119 counter inactive
COC(=O)c1sc2ccccc2c1NC(=O)c1ccc(Oc2ccccc2)cc1	GPR151 activ 10 | GPR151 conf act inactive | GPR119 counter inactive
COc1ccc(CNC(=O)CSc2nnc3sc4ccccc4n23)cc1C(=O)O	GPR151 activ 5.5 | GPR151 conf act inactive | GPR119 counter inactive
O=C(NS(=O)(=O)c1ccccc1)c1cccc(Br)c1	GPR151 activ 5.9 | GPR151 conf act inactive | GPR119 counter inactive
COC(=O)Cc1nc(NCc2ccccc2OC)c2c(C)c(C)sc2n1	none
O=C(Nc1cccc2ncccc12)C12CC3CC(CC(C3)C1)C2	none
COc1cc(I)cc(CNc2ccc(F)cc2)c1O	GPR151 activ 5.4 | GPR151 conf act inactive | GPR119 counter inactive
C/C=N/NC(=O)COc1ccc(Cl)cc1	none
O=C1c2cccc3cccc(c23)C(=O)N1Cc1ccco1	none
N#Cc1cc2cc3c(cc2nc1SCC(=O)Nc1ccc(F)cc1)OCCO3	GPR151 activ 6.2 | GPR151 conf act inactive | GPR119 counter inactive
CC(=N)c1c(O)c2cc([N+](=O)[O-])ccc2oc1=O	GPR151 activ 5.7 | GPR151 conf act inactive | GPR119 counter inactive
Cc1ccc(C(=O)COC(=O)C(C)N2C(=O)C3C4CCC(C4)C3C2=O)cc1 (stereo not given)	GPR151 activ 5.4 | GPR151 conf act inactive | GPR119 counter inactive
CCCCCCc1cc2c(-c3ccccc3)cc(=O)oc2cc1OCC(=O)c1ccc(OC)cc1	none
C/C=C/C(=O)N(CC)c1ccccc1C	GPR151 activ 6.1! | GPR151 conf act inactive | GPR119 counter inactive
O=C(CCS(=O)(=O)Cc1ccccc1F)NCc1ccc(F)cc1Cl	none
COCCCC1CCN(Cc2nc(-c3ccccn3)no2)CC1	GPR151 activ 6.7 | GPR151 conf act inactive | GPR119 counter inactive
CN1CCN(C(=O)c2ccc(-c3nc(NCCOc4ccccc4)c4ncn(Cc5ccc(C(F)(F)F)cc5)c4n3)cc2)CC1	none
O=C(CSc1nc2ccccc2s1)NCc1ccco1	GPR151 activ 6.1 | GPR151 conf act inactive | GPR119 counter inactive
COc1ccc(CNC(=O)c2cnn3c2NC(c2ccc(OC)cc2)CC3C(F)(F)F)cc1 (stereo not given)	none
O=C(Nc1ccc(Br)cc1F)c1ccc(Cl)c([N+](=O)[O-])c1	none
O=C(c1ccncc1)N1CCN(CC(O)c2cccs2)CC1 (stereo not given)	none
COC(=O)COc1ccc(S(=O)(=O)NCCC2=CCCCC2)cc1C	GPR151 activ 30 | GPR151 conf act inactive | GPR119 counter inactive

Assay outcomes deposited in PubChem BioAssay by The Scripps Research Institute Molecular Screening Center.
